Compounds without any hit were thinned out: in the full panel of roughly 79,000, 15% have a hit. Activity calls are given as the source filed them. No stated cut-off is given here; in the data, active means growth inhibition above about 70%; inactive means the rest.
assay: NCI Yeast Anticancer Drug Screen. Data for the sgs1 mgt1 strain (AID 161);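 further: 0% = growth of cultures given vehicle only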; conditions: S. cerevisiae sgs1 mgt1 strain, at 50.0 µM, hits give high values
Procedure: Growth inhibition of yeast strains with defined genetic alterations is measured as a screen for potential anti-cancer activity. Selected strains with alterations in DNA damage repair or cell cycle control were exposed to compounds and growth inhibition was measured relative to vehicle treated controls. The strain used in this assay is sgs1 mgt1

Compound	growth inhibition
CN(C(=O)Sc1ccc([N+](=O)[O-])cc1)c1ccc([N+](=O)[O-])cc1	9.8% (inactive)
CN(/N=C/C=N/N(C)C1=NCCCCN1)C1=NCCCCN1	-22.2% (inactive)
COCCCNC(=S)N/N=C/c1ccccc1O	16.6% (inactive)
CN=C(N)SCCCSC(N)=NC	28% (inactive)
CC(N)CCCO (stereo not given)	0.75% (inactive)
Cc1cccc(C)c1C	9.85% (inactive)
Cc1ccc2ccccc2c1Cc1c(C=O)[nH]c(=S)[nH]c1=O	97% (active)
CCN(CC)c1ccc(NC(=O)CCl)cc1	-13% (inactive)
COC(=O)C1(C2CCc3cc(OC)ccc3C2=O)NC(=S)NC(=O)C1C#N (stereo not given)	-18.2% (inactive)
Brc1ccccc1N=Nc1ccccc1Br	0.6% (inactive)
CCC(=N\NC(N)=S)/C(C)=N/O	19.4% (inactive)
Cc1ccc2c(c1)SN(CN1C(=O)c3ccccc3C1=O)N2	-7.15% (inactive)
Clc1ccc(C2SC=Cc3ccccc32)cc1 (stereo not given)	47.6% (inactive)
CCCCNC(=O)NCCCC	-5.75% (inactive)
CN1CCN(C(=S)N(C(=O)c2ccc(Cl)cc2)c2ccccc2)CC1	-20.6% (inactive)
CCCCCCCCc1ccccc1	35.6% (inactive)
Cc1nc2sc(CCl)nn2c(=O)c1Cl	14.6% (inactive)
S=c1s/c(=C\c2ccccc2)c2nc3ccccc3n12	-9.4% (inactive)
O=C1C2=Cc3ccccc3OC2(O)Oc2cc(O)ccc21 (stereo not given)	0.05% (inactive)
O=C(N1CCOCC1)C12OC3CC(CC(C3)O1)O2	3.45% (inactive)

Compound	growth inhibition
CN(C)c1ccc(N=Nc2ccc(S(=O)(=O)O)cc2)cc1.CN(C)c1ccc(N=Nc2ccc(S(=O)(=O)O)cc2)cc1.[NH-]C1CCCCC1[NH-].[Pt+2]	10.3% (inactive)
COC(=O)C1C2OC(C(Br)C2Br)C1C(=O)OC (stereo not given)	-1.15% (inactive)
N/N=C(\c1ccccc1)C(Nc1ccccc1)c1ccccc1 (stereo not given)	-2.05% (inactive)
O=C(O)COc1ccc(C2CCCCC2)cc1	-7.65% (inactive)
Cc1nc(N)[nH]c(=O)c1N	8.25% (inactive)
COc1ccc(-c2cc(-c3ccccc3)n(-c3ccccc3)n2)cc1	7.2% (inactive)
CCN1CCC(CC(c2ccccc2)c2ccccc2)C1 (stereo not given)	34.2% (inactive)
CC(C)NC1(N(C)C)N=C(N(C)C)N=C(N(C)C)O1 (stereo not given)	2.75% (inactive)
CC(C(N)=O)N1C(=O)C2C3CCC(O3)C2C1=O (stereo not given)	-16.1% (inactive)
[B-]([C+]1CCCCC1)N1C=CC=CC1	15.7% (inactive)
O=C(Nc1ccc(C(F)(F)F)cc1)NC(F)(F)F	-38.1% (inactive)
COC(=O)/C=C\C1(CC(C)C)N=C(c2ccccc2)OC1=O (stereo not given)	15.8% (inactive)
O=C([O-])c1ccc(C(=O)[O-])cc1.O=C([O-])c1ccc(C(=O)[O-])cc1.[Mo+2].[Mo+2]	2.85% (inactive)
CC1CC(=O)Nc2ccccc2N1C(=O)C1CC1 (stereo not given)	-2.75% (inactive)
COCCOC(=O)Nc1c(Cl)cccc1Cl	-8.35% (inactive)
CCC[N+]1([O-])CCOCC1	-5.55% (inactive)
CCC(=C(C#N)C#N)c1cc(OC)c(OC)c(OC)c1	-24.2% (inactive)
O=C(O)c1ccc(Nc2nc3ccccc3nc2C(=O)O)cc1	-33.2% (inactive)
O=S(Cc1ccccc1)c1ccccc1Cn1cccc1 (stereo not given)	-19.6% (inactive)
CCOC(=O)C(C)N1CCCCCCC1 (stereo not given)	-2.3% (inactive)

— PubChem BioAssay (NCI)
